# IL-1B inflam inh: blocks inflammasome-driven IL-1 beta release; THP-1 LPS/ATP IL-1B secretion, AlphaLISA, 16 h; active compounds read low; activity change, % at 57.5 µM; 360,000 compounds, 4.7% hits; in the data active means activity change below about -50%; inconclusive means mostly about -30% to -49%
#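 Secreted IL-1B measured by AlphaLISA bead assay after 16 h compound exposure of THP-1 cells; compounds (final up to 57.5 uM) added 1 h before LPS (250 ng/mL) and ATP (1.25 mM) stimulation; lower signal means less secretion.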
# D3 antag: blocks the human D3 dopamine receptor. P35462. D3R cells, DiscoveRx beta-arrestin luminescence, antagonist mode; active compounds read low. max response, negative = inhibition, %. 360,000 compounds, 2.5% hits. AID 652054; in the data active means max response below about -50%; inconclusive means no clear call, values can overlap the other calls
# Target sequence (P35462 whole entry, looked up): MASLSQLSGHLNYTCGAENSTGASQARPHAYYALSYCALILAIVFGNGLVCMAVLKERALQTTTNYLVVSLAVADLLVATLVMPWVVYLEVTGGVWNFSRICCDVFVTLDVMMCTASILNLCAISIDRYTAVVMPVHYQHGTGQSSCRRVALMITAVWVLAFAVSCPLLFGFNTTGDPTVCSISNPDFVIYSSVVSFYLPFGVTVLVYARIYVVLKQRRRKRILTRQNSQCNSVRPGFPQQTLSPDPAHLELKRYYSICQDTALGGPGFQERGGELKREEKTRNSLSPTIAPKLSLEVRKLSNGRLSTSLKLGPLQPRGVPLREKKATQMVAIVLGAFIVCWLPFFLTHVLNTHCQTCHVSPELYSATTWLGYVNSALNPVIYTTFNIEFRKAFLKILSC
#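 Cells expressing the human receptor were seeded at 1500 cells/well, incubated overnight at 37 degrees C in 5% CO2, then exposed to library compounds with dopamine controls for 90 minutes at 37 degrees C before luminescent detection.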
# ATXN2 expr inh: inhibitors of ATXN2 expression; HEK-293 ATXN2-luciferase reporter, luminescence, 24 h; 360,000 compounds, 0.72% hits; AID 1745845; Potency, µM (top dose mostly 57 µM), usual class: inhibitors; further: nearly all actives have a fitted effect of over 55% in size
#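 ATXN2-luciferase reporter cells (luciferase flanked by upstream and downstream ATXN2 gene portions) were treated 24 h at 37 °C with compounds at up to 57 uM. SteadyGlo luminescence gave expression; GF-AFC fluorescence gave viability.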
# DRD3 agonist: agonists of human D3 dopamine receptor | P35462 | D3R DiscoveRx beta-arrestin cells, luminescence, 90 min | max activation, % | 410,000 compounds, 0.58% hits; in the data active means max activation above about 30%
#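 Cells at 1500/well, incubated overnight, then treated with pinned compounds (dopamine as control) for 90 min at 37 degrees C. DiscoveRx reagent added for 30 - 60 minutes at room temperature; luminescence read.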
# a7 integrin act: activators of alpha7 integrin expression for muscular dystrophy | 350,000 compounds, 0.064% hits | alpha7betagal myoblasts, beta-gal FDG fluorescence, 48 h | Potency, µM (top dose mostly 38.3 µM), actives largely listed as activators; further: nearly all actives have a fitted effect of over 60% in size
#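 alpha7betagal+/- myoblasts (passage 13, 250/well) treated 48 h at 37C with compounds at 1:260 dilution of DMSO stock. Lysed, then beta-galactosidase activity read as FDG fluorescence (ex 480/em 540) after 30 min, with pre-read for autofluorescence.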
# S2 tox: viability counter-screen for ATXN expression inhibitors; S2 cells (HEK-293 line with an ATXN2-luciferase reporter) viability, CellTiter-Fluor protease fluorescence, 24 h; 400,000 compounds, 0.49% hits; Potency, µM (highest dose often 56.7 µM), most hits filed as cytotoxic; AID 651635; further: nearly all actives have a fitted effect of over 40% in size
# A number is an active result; – = inactive; ? = inconclusive; · = no result shown; [ ] = remark or other dose. Only some compounds are listed: those with a hit (about 7% of all), similar ones and a draw of the others. Unless noted, the call rests on the fitted dose curve; in most records, active means well fitted curve in the direction sought with a large enough effect; inconclusive means small, poorly fitted or top-dose-only effect, or another doubt; inactive means no such curve, though single readings can be large; an effect the other way counts as inactive or inconclusive.
SMILES,IL-1B inflam inh,D3 antag,ATXN2 expr inh,DRD3 agonist,a7 integrin act,S2 tox
O=C(CCN1C(=O)/C(=C/c2ccccc2F)SC1=S)NCCc1ccc(O)cc1,?,–,–,–,–,?
CCN1/C(=C\C(=S)Nc2ccccc2)Sc2ccccc21,-97.1,–,–,–,–,?
COc1cc(/C=C2\SC(=S)N(CCCCC(=O)O)C2=O)ccc1OS(=O)(=O)c1ccc(C)cc1,-87.3,–,–,–,–,?
Cc1cc(C)c(NC(=O)CSc2nc(COc3ccccc3)nc3ccccc23)c(C)c1,-64,–,–,–,–,?
COc1ccccc1NC(=O)CC(c1ccc(OC(C)C)cc1)c1ccccc1OC (centres undefined),–,–,–,47,–,?
COc1cc(/C=C2\SC(=S)N(NC(=O)c3ccc(O)cc3)C2=O)ccc1O,–,–,–,–,–,·
Cc1ccc(N(C(C)C(=O)Nc2cc(Cl)ccc2Oc2ccccc2)S(C)(=O)=O)cc1 (centres undefined),-69,–,–,–,–,–
Cc1noc(-c2ccc(Cl)cc2)c1C(=O)O/N=C(\N)c1ccc(C(C)(C)C)cc1,-66,–,?,–,–,?
COc1ccc(Nc2nc3ccccc3n3nnnc23)cc1,–,-90,–,–,–,–
Cc1ccccc1-c1nn(-c2ccc(F)cc2F)cc1CNCCCN(C)C,-61.6,–,–,–,–,–
N=C1SC(CC(=O)Nc2ccc([N+](=O)[O-])cc2)C(=O)N1c1ccccc1 (centres undefined),-73,–,–,–,–,–
CC(=S)c1c(C)cc2cc(C)ccn12,–,–,–,–,–,–
Nn1c(CN2CCCCC2)nc2ccccc2c1=O,–,-91,–,–,–,–
COc1ccccc1C=NNC(=O)NN=Cc1ccccc1OC,–,–,–,–,–,–
O=C1C=CC2(O[C@H](c3ccccc3)[C@@H](c3ccccc3)O2)[C@H](Sc2ccccc2O)C1,-117,-118,4µM,–,–,·
CC1CCC(C(C)C)C(OC(=O)COC(=O)c2cccn2C)C1 (centres undefined),–,–,–,–,–,–
COc1ccc(CNC(=O)Cn2ncc3c(=O)oc4ccc(C)cc4c32)c(OC)c1,·,·,·,–,·,·
Cc1ccc(C2CCN(C(=O)c3cnn(-c4cccc(Cl)c4)c3C3CCN(C(=O)OC(C)(C)C)CC3)C2)cc1 (centres undefined),·,·,·,–,·,·
CN1CCc2nc3sc(C(=O)NCc4ccccc4)c(N)c3cc2C1,–,–,–,–,–,?
CC(C)c1ccc(NC(=O)CN2C(=O)c3ccccc3S2(=O)=O)cc1,–,–,–,–,10µM,–
CN1CCc2c(c3ccccc3n2C)C1,?,-73,–,–,–,–
COc1ccc(C(=O)Nc2ccc(Br)cn2)cc1S(=O)(=O)N1CCOCC1,–,–,–,–,–,–
COc1ccccc1C(C[N+](=O)[O-])c1c(N)n(C)c(=O)n(C)c1=O (centres undefined),-58,–,·,–,–,·
Cc1nc2c(o1)C(=O)c1ccccc1C2=Nc1ccccc1,-100,?,28µM,–,–,·
O=C(O)CC(CN1C(=O)c2ccccc2C1=O)c1ccccc1 (centres undefined),–,–,–,–,–,–
COc1ccc(/C=C2\SC(=S)N(CCCCCC(=O)Nc3cc(C)on3)C2=O)cc1OC,–,–,–,–,–,–
O=C(/C=C/c1ccccc1)C1=C(O)C(=O)N(CCO)C1c1ccc2c(c1)OCO2 (centres undefined),–,–,–[11.3 µM],–,–,–
Cc1ccccc1OCC(O)CN(Cc1ccccc1O)C1CCCCC1 (centres undefined),-66,–,–,–,–,?
CC(C)CN1CCC(=O)N([C@H](CSc2ccc(Br)cc2)Cc2ccccc2)CC1,-53,-67,–,–,–,?
COc1ccc(CC(=O)Nc2ccc(S(=O)(=O)N(C)C3CCN(C)CC3)cc2)cc1,–,–,–,–,–,–
